An excerpt weighted towards active compounds, which were near 2.8% of everything screened.
ATXN viability = viability counter-screen for ATXN expression inhibitors; S2 cells (HEK-293 line with an ATXN2-luciferase reporter) viability, CellTiter-Fluor protease fluorescence, 24 h; Potency, µM (series often up to 56.7 µM), actives largely listed as cytotoxic; 400,000 compounds, 0.49% hits; AID 651635; also: potency is read from the fitted curve at half-maximal effect; nearly all actives have a fitted effect of over 40% in size
ATXN2 expr inh = reduces ATXN2 reporter expression in HEK-293 cells | Potency, µM (titrated, usually from 57 µM), without a hit: at the top dose activity change, negative = inhibition, most hits filed as inhibitors | 360,000 compounds, 0.72% hits | HEK-293 ATXN2-luciferase reporter, luminescence, 24 h; also: potency is read from the fitted curve at half-maximal effect; % is scaled to controls: 0 for no effect and ±100 for the full control effect; nearly all actives have a fitted effect of over 55% in size
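ATXN2-luciferase reporter cells (luciferase flanked by upstream and downstream ATXN2 gene portions) were treated 24 h at 37 °C with compounds at up to 57 uM. SteadyGlo luminescence gave expression; GF-AFC fluorescence gave viability.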
CtBP-E1A inh = CtBP/E1A binding inhibition; AlphaScreen GST-E1A/His-CtBP binding, 1536-well; hits give low values; activity change, % (no concentration beside the values); 340,000 compounds, 0.49% hits; in the data active = activity change below about -65%; inconclusive = mostly about -30% to -63%; also: % is scaled to controls: 0 for no effect and ±100 for the full control effect
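Homogeneous bead-based format: GST-tagged E1A captured on glutathione donor beads, His-tagged CtBP on nickel acceptor beads; compounds precede bead addition by 2 h at 37 °C.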
HepG2 viability = kills HepG2 cells in TGF-b inhibitor counter-screen; Potency, µM (doses to about 46.1 µM), for the others: at the highest dose activity change, negative = cytotoxicity, hits mostly cytotoxic; 410,000 compounds, 0.76% hits; HepG2 CAGA-GFP viability, ATP luminescence, 18 h; also: potency is read from the fitted curve at half-maximal effect
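CellTiter-Glo luminescence gave cytotoxicity after 18 hours at 37 degrees C. The cells were HepG2 CAGA-GFP in 1% FBS DMEM, stimulated with 500 pg/mL TGF-beta after compound addition. %Activity was normalised to no-cell wells (complete cell-killing) and DMSO (no toxicity), and curves were fitted and classified.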
TGFb inhibitor = blocks TGF-b signaling; HepG2 CAGA-GFP TGF-b/SMAD3 reporter, GFP fluorescence, 18 h; TGF-beta stimulated, 500 pg/mL final; 410,000 compounds, 1.2% hits; Potency, µM (doses to about 46.1 µM), without a hit: at the top dose activity, negative = inhibition, most hits filed as inhibitors; also: potency is read from the fitted curve at half-maximal effect; % is scaled to controls: 0 for no effect and ±100 for the full control effect; nearly all actives have a fitted effect of over 65% in size
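Inhibition was scored as loss of TGF-beta-induced (500 pg/mL final, 18 hours, 37 degrees C) GFP in HEPG2 cells carrying a CAGA-GFP reporter, in DMEM with 1% FBS. Well GFP was summed per cell; Activity was normalised to unstimulated and stimulated DMSO wells, then concentration-response fitting.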
Six1-Eya2 blk = blocks human Six1 binding to Eya2 | AlphaScreen GST-Six1/His-Eya2 binding, biochemical; hits give low values | AID 651725 | 360,000 compounds, 0.56% hits | activity change, % (test concentration not listed); in the data active = activity change below about -65%; inconclusive = mostly about -30% to -63%; also: % is scaled to controls: 0 for no effect and ±100 for the full control effect
Target sequence (O00167 whole entry, looked up): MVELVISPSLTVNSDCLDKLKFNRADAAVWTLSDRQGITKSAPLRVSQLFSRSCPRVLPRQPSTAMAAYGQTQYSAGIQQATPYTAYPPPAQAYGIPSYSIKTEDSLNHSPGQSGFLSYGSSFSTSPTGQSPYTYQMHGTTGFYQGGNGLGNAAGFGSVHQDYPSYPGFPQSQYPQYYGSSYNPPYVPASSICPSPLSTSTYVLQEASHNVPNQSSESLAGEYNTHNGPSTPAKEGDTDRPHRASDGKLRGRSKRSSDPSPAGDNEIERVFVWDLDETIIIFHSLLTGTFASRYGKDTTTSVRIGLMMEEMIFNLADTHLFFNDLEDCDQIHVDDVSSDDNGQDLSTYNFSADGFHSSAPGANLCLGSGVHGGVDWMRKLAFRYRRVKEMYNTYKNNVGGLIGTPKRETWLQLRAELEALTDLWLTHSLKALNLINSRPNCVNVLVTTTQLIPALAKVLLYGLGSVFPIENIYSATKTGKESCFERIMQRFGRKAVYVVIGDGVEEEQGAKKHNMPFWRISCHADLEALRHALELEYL
Target sequence (Q15475 whole entry, looked up): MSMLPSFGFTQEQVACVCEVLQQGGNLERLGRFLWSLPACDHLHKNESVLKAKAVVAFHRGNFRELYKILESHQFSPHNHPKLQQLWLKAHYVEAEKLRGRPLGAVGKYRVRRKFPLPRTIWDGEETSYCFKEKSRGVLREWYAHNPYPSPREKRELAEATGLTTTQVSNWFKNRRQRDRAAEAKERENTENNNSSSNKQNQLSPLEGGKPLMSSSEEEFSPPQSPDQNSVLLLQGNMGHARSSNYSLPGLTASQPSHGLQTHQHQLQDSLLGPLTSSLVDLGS
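Six1/Eya2 binding was read as AlphaScreen signal after compounds were pinned into GST-Six1 plus His-tagged Eya2 (5X stock 250/500 nM) in pH 8.0 Tris/NaCl/TCEP buffer, beads added, then incubated 1 h, 37 C, dark.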
Active calls of the source: *; i = inactive; u = inconclusive; x = no result given. Unless noted, calls follow the shape of the dose curve; as a rule, active = well fitted curve in the direction sought with a large enough effect; inconclusive = small, poorly fitted or top-dose-only effect, or another doubt; inactive = no such curve, though single readings can be large; an effect the other way counts as inactive or inconclusive.

SMILES	ATXN viability	ATXN2 expr inh	CtBP-E1A inh	HepG2 viability	TGFb inhibitor	Six1-Eya2 blk
Cc1cc(C(=O)COC(=O)c2ccccc2O)c(C)n1CC1CCCO1 (stereo not drawn)	i	0.35µM*	-15	-3%	-7%	-16
O=C(NC(=S)NNC(=O)c1ccccc1O)c1ccccc1	i	u	-94*	6%	0%	-75*
Cc1n[nH]c(C)c1Cc1sc2c(c1C(=O)N1C[C@H](O)CO1)c(=O)n(C)c(=O)n2CC(C)C	x	-10%	x	x	x	x
Cc1cc(C)c2cccnc2c1O	x	x	x	-56%	3.2µM*	x
COC(=O)C1=C(C(C)=O)C(c2ccc(C(=O)OC)cc2)n2nnnc2N1 (stereo not drawn)	i	5%	1	8%	18%	-2
O=C(CSc1nnc(-c2ccc(C(F)(F)F)cn2)o1)Nc1cccc(Cl)c1	i	57%	u	1%	18%	-71*
Cc1ccccc1C(=O)Nc1ccc(C(=O)N2CCCC(N(C)C)c3ccccc32)cc1 (stereo not drawn)	u	-20%	x	x	x	x
CN(C)CC(C)(C)CNC(=O)c1cnn(-c2ncc3c(n2)-c2ccccc2CC3)c1-c1ccco1	i	x	x	x	x	x
Cc1c(-c2nsc(NC(=O)c3cccs3)n2)nnn1-c1ccc(Cl)cc1	u	0%	x	-4%	-2%	x
COc1ccc(Cn2c(SCc3ccc(C)cc3)nc3cc(OC)c(OC)cc3c2=N)cc1Cl	16µM*	28µM*	-21	5.6µM*	u	-9
Nc1c(N(CCC2=CCCCC2)C(=O)Cc2ccc(F)cc2)c(=O)[nH]c(=O)n1Cc1ccccc1	u	3%	-1	0%	u	-8
CCOC(=O)c1ccc(NC(=O)CSc2nnc(CNC(=O)c3ccc(OC)cc3)n2CC)cc1	u	7%	x	-22%	-8%	x
CCc1nc2ccc(C(=O)Nc3ccc(OC)c(OC)c3)cn2c1N(C)Cc1nccs1	u	-29%	-7	-25%	-1%	-13
O=C(NCCCN1CCN(c2ccc(F)cc2)CC1)c1ccc2nc(Cc3ccccc3)oc2c1	x	u	x	-43%	11µM*	x
COc1cc(CCNC2=CC(=O)c3ncccc3C2=O)ccc1O	x	24µM*	u	2.5µM*	u	u
CC#CCn1c(N2CCC[C@@H](N)C2)nc2c1c(=O)n(Cc1nc(C)c3ccccc3n1)c(=O)n2C	x	-19%	x	x	x	x
O=[N+]([O-])c1ccc(O)c(/C=N/Nc2nn[nH]n2)c1	u	-9%	u	-5%	4%	-74*
CCCOc1ccc(C(=O)Nc2ccc(S(=O)(=O)NC3=NCCCCC3)cc2)cc1	i	-21%	-1	0.32µM*	0%	-28
CN(Cc1ccccc1)C(=O)c1ccc(Nc2nc(C(N)Cc3ccccc3)cs2)nc1 (stereo not drawn)	16µM*	14µM*	u	16µM*	u	-24
COc1cccc(CNC(=O)c2c(OC)cc(=O)n3c2CCN(C(=O)c2ccc(Cl)cc2)CC3)c1	i	x	x	x	x	x
O=C1c2ccccc2-[n+]2ccc3c([nH]c4ccccc43)c21	x	2.7µM*	x	x	x	x
Cc1ccc(Nc2nc(N)nc(CCl)n2)c(C)c1	x	u	2	-43%	-8%	-7
COc1cc(=O)n2c(c1C(=O)NC(C)c1ccco1)CCN(C(=O)c1ccccc1SC)CC2 (stereo not drawn)	i	x	x	x	x	x
COc1cc(OC)c(NC(=O)NCc2cccn2Cc2ccccc2)cc1Cl	u	u	x	0%	8.9µM*	x
Cc1ccsc1C(=O)OCC(=O)NCc1cccs1	i	x	4	5%	8%	0
CC(Oc1ccccc1)C(=O)N[C@@H]1C(=O)N2[C@@H]1SC(C)(C)[C@@H]2C(=O)OCc1ccccc1 (stereo partly drawn)	x	x	x	-15%	u	x
Cc1cccc(NC(=O)CSc2cccc3cccnc23)c1C	i	-12%	-79*	-40%	u	u
COC(=O)c1c(SCC(=O)Nc2cc(C)cc(C)c2)[nH]c2ccccc2c1=O	i	u	x	10µM*	13µM*	x
COc1ccc(-c2c[n+](CC(=O)OC3CC(C)CCC3C(C)C)c3n2CCC3)cc1 (stereo not drawn)	u	u	-1	-31%	20µM*	2

Source: PubChem
